KCNK3 inh = human KCNK3 channel inhibitors, primary screen, CHO cells, FluxOR thallium flux, B-score | Potassium channel subfamily K member 3 (Homo sapiens), O14649 | hit rate 0.84% among 340,000 | B-score at 10 µM | FluxOR fluorescence; hits give low values;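 active means B-score under library mean minus 4 SD, starting fluorescence ratio at most library mean plus 5 SD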;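 further: more negative B-score means stronger inhibition of thallium flux through KCNK3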
Kir21 inh = inhibitors of mouse Kir2.1 inward-rectifier potassium channel. HEK293-Kir2.1, FluxOR thallium flux fluorescence; hits give low values. B-score at 10 µM. hit rate 0.85% among 310,000. AID 1672, 2009;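 active means fluorescence ratio B-score at or below minus 3 SD of library scores, with starting-brightness B-score within 2 SD, cut at about -4.2 in these data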;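 further: channel flux triggered by added potassium and thallium sulfate stimulus; B-score of peak minus minimum fluorescence over baseline after thallium stimulus; more negative B-score means stronger Kir2.1 block with less thallium influx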
KCNK9 block = KCNK9 potassium channel inhibitors, primary screen, HEK293 cells, thallium flux. Potassium channel subfamily K member 9 (Homo sapiens), Q9NPC2. FluxOR thallium flux fluorescence; hits give low values. B-score at 10 µM. hit rate 1.2% among 310,000. AID 488922, 2010;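 active means ratio B-score over 3 SD below the library mean, with starting fluorescence within 5 SD of its mean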;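 further: negative B-score means less thallium flux so channel inhibition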
ANO1 activ = TMEM16A chloride channel activators or potentiators, primary screen, cell-based, HTS; HEK293 TMEM16A/YFP-H148Q/I152L, iodide quench fluorescence; hits give low values; Anoctamin-1 (Mus musculus), Q8BHY3; B-score at 10 µM; hit rate 0.3% among 340,000;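 active means fluorescence-ratio B-score plate-corrected deviation score at least 3 library SD below zero, with starting fluorescence score within 5 deviations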;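 further: channel opened by trigger with iodide after compound preincubation; score built on the fluorescence ratio of max minus min over baseline; more negative score means more quench and so TMEM16A activation or potentiation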
Target sequence (Q8BHY3 whole entry, looked up): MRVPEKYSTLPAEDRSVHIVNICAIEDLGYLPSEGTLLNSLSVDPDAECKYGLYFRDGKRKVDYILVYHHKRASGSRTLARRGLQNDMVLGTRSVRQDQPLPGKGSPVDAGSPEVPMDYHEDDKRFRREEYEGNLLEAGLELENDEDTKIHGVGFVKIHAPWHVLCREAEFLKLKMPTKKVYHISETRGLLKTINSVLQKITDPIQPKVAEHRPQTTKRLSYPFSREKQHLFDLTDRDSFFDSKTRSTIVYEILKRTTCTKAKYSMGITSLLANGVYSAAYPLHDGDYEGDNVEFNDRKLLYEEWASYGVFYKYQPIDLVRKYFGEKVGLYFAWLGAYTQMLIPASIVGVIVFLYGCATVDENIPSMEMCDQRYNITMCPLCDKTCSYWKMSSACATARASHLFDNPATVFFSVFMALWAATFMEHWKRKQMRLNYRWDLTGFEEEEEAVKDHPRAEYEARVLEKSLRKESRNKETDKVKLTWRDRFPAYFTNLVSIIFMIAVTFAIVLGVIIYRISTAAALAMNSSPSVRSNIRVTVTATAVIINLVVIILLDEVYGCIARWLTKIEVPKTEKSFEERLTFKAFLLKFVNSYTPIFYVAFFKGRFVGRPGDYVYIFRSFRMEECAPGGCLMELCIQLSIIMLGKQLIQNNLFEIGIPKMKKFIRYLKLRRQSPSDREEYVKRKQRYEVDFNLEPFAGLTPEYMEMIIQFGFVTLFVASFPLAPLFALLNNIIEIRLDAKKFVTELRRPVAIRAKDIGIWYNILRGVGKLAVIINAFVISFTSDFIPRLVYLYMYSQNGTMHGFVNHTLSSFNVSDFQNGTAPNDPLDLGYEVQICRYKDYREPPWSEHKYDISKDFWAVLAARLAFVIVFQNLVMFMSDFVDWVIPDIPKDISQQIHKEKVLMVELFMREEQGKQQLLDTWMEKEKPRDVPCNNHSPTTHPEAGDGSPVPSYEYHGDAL
TMEM16A inh = TMEM16A chloride channel inhibitors, primary screen, cell-based, HTS; Anoctamin-1 (Mus musculus), Q8BHY3; HEK293 TMEM16A/YFP iodide influx fluorescence, ionomycin; hit rate 1.2% among 310,000; AID 588511, 2011; normalized B-score (activity score, 25-100; higher = stronger inhibition) at 10 µM;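 active means ratio plate-corrected score three or more library SD toward inhibition, starting fluorescence score within five deviations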;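 further: score derived from kinetic fluorescence span divided by baseline fluorescence per well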
KCNK9 inh conf = KCNK9 potassium channel inhibitors, confirmation, HEK293 cells, thallium flux, duplicate | inhibition, % at 10 µM | hit rate 43% among 4,900 | shares compounds with KCNK9 block | FluxOR thallium flux fluorescence;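 active means thallium signal inhibited by more than 5 SD of the compound-free buffer control wells, on both duplicate plates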;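 further: 0% = assay buffer control wells without compound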
Kir2-1 spec = mouse Kir2.1 channel inhibition, confirmation, selectivity assay for KCNK9 modulator project, cell-based, HEK293, thallium flux; shares compounds with KCNK9 block; Kir2.1 cells, FluxOR thallium flux fluorescence; inhibition, % at 10 µM; hit rate 4% among 4,900; AID 492993, 2010;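 active means thallium signal drop more than 5 SD beyond the mean of the no-compound control wells, seen in both duplicate plates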;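 further: signal is fluorescence rise after thallium addition divided by baseline fluorescence; plate controls were assay buffer only for no effect and full block by chlorpromazine control for full effect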
KCNK9 uninduced = thallium flux in non-induced HEK293 cells, confirmation, counter-screen for KCNK9 inhibitor project, cell-based, second counter screen, non-induced KCNK9-HEK293. hit rate 40% among 4,900. inhibition, % at 10 µM. shares compounds with KCNK9 block. FluxOR thallium flux;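 active means thallium signal drop beyond 5 SD of the untreated control mean, on both duplicate plates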;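 further: plate controls were buffer only IC0 wells for no effect and SID17386958 at its maximal inhibitory level for full effect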
* = called active by the depositor. A selection: hits, their analogues and other compounds. The true share with any hit is near 3.5%.

What do the screens show for `O=C(Nc1ccccc1)OCCNC1CCCCC1`?
KCNK3 inh: inactive; ANO1 activ: inactive

Results for CN(C)C(=S)Nc1cccc(C(F)(F)F)c1 ?
KCNK3 inh: inactive; Kir21 inh: -0.48; KCNK9 block: inactive; ANO1 activ: inactive; TMEM16A inh: inactive

What do the screens show for `CC(C)CC1Nc2ncnc(N3CCCCC3)c2N(Cc2ccccc2)C1=O` (configuration not stated)?
KCNK3 inh: inactive; Kir21 inh: -2.1; KCNK9 block: -9.12*; ANO1 activ: inactive; TMEM16A inh: inactive; KCNK9 inh conf: 39.0%*; Kir2-1 spec: inactive; KCNK9 uninduced: 38.0%*

Results for c1cncc(-c2nc(NCc3ccco3)c3ccccc3n2)c1 ?
KCNK3 inh: inactive; Kir21 inh: 2.3; KCNK9 block: inactive; ANO1 activ: inactive; TMEM16A inh: inactive

What do the screens show for `Cc1cc(NC(=O)c2cc(-c3cccs3)nc3ccccc23)no1`?
KCNK3 inh: inactive; Kir21 inh: 0.79; KCNK9 block: -9.63*; ANO1 activ: inactive; TMEM16A inh: inactive; KCNK9 inh conf: 37.5%*; Kir2-1 spec: inactive; KCNK9 uninduced: inactive

What do the screens show for `CC1Nc2ncnc(N3CCc4ccccc4C3)c2N(Cc2ccc(Br)cc2)C1=O` (configuration not stated)?
KCNK3 inh: inactive; Kir21 inh: 0.48; KCNK9 block: -11.1*; ANO1 activ: inactive; TMEM16A inh: inactive; KCNK9 inh conf: 31.0%*; Kir2-1 spec: inactive; KCNK9 uninduced: 30.5%*

What do the screens show for `CCOC(=O)C1CCCN(CCc2ccccc2)C1` (configuration not stated)?
KCNK3 inh: inactive; Kir21 inh: 0.78; KCNK9 block: inactive; ANO1 activ: inactive; TMEM16A inh: inactive

Results for Oc1ccccc1Cn1c(-c2ccccc2O)nc2ccccc21 ?
KCNK3 inh: inactive; Kir21 inh: 0.63; KCNK9 block: inactive; ANO1 activ: inactive; TMEM16A inh: inactive

How did Cc1ccc(C)c(OCC(=O)N2CCc3ccccc3C2)c1 do in these assays?
KCNK3 inh: inactive; Kir21 inh: -1.46; KCNK9 block: inactive; ANO1 activ: inactive; TMEM16A inh: inactive; KCNK9 inh conf: inactive; Kir2-1 spec: inactive; KCNK9 uninduced: inactive

How did Cc1ccc(C2CC2C(=O)NNC(=S)Nc2cccc(C)c2)cc1 (configuration not stated) do in these assays?
KCNK3 inh: inactive; Kir21 inh: -0.33; KCNK9 block: inactive; ANO1 activ: inactive; TMEM16A inh: inactive; KCNK9 inh conf: inactive; Kir2-1 spec: inactive; KCNK9 uninduced: inactive

What do the screens show for `CCC(=O)Nc1cccc(-c2cn3ccccc3n2)c1`?
KCNK3 inh: inactive; Kir21 inh: -0.3; KCNK9 block: inactive; ANO1 activ: inactive; TMEM16A inh: inactive

What do the screens show for `COc1cc(CNC(=O)c2ccc3oc(C(C)C)nc3c2)cc(OC)c1`?
KCNK3 inh: inactive; Kir21 inh: 0.12; KCNK9 block: inactive; ANO1 activ: inactive; TMEM16A inh: inactive

Results for O=C(CCCn1c(=O)[nH]c2ccsc2c1=O)N1CCN(Cc2ccc3c(c2)OCO3)CC1 ?
KCNK3 inh: inactive; Kir21 inh: 0.82; KCNK9 block: inactive; ANO1 activ: inactive; TMEM16A inh: inactive

Results for Cc1cccc(C)c1NC(=O)C(C)c1ccc(-c2ccccc2)c(F)c1 (configuration not stated) ?
KCNK3 inh: inactive; Kir21 inh: -1.53; KCNK9 block: -10.4*; ANO1 activ: inactive; TMEM16A inh: inactive; KCNK9 inh conf: 47.0%*; Kir2-1 spec: inactive; KCNK9 uninduced: 45.5%*

Results for COc1ccc(-c2oc3ncnc(NCCCN(C)C)c3c2-c2ccc(OC)cc2)cc1 ?
KCNK3 inh: inactive; Kir21 inh: -3.65; KCNK9 block: inactive; ANO1 activ: inactive; TMEM16A inh: inactive

What do the screens show for `COc1ccc(C(=O)COC(=O)c2cccc(-n3cnnn3)c2)c(OC)c1`?
KCNK3 inh: inactive; Kir21 inh: 0.86; KCNK9 block: inactive; ANO1 activ: inactive; TMEM16A inh: inactive

How did O=C(Nc1ccnn1C1CCN(Cc2c[nH]c3ccccc23)CC1)c1ccccc1 do in these assays?
KCNK3 inh: inactive; Kir21 inh: -0.39; KCNK9 block: inactive; ANO1 activ: inactive; TMEM16A inh: inactive

Results for COC(=O)c1sc(-c2ccc(C(C)(C)C)cc2)cc1NC(=O)c1ccccc1C(=O)O ?
KCNK3 inh: inactive; Kir21 inh: 0.02; KCNK9 block: inactive; ANO1 activ: inactive; TMEM16A inh: 100*; KCNK9 inh conf: inactive; Kir2-1 spec: inactive; KCNK9 uninduced: inactive

Results for Cc1cc(OCC(=O)NCCc2ccc(Cl)cc2)c2c(C)cc(=O)oc2c1 ?
KCNK3 inh: inactive; Kir21 inh: -0.49; KCNK9 block: inactive; ANO1 activ: inactive; TMEM16A inh: inactive

What do the screens show for `CC(C)CNC(=O)CN1c2cccc3cccc(c23)S1(=O)=O`?
KCNK3 inh: inactive; Kir21 inh: -0.14; KCNK9 block: inactive; ANO1 activ: inactive; TMEM16A inh: inactive

What do the screens show for `CC(C)c1ccc(OC(=O)c2cccc(S(=O)(=O)N3CCN(C)CC3)c2)cc1`?
KCNK3 inh: inactive; Kir21 inh: -0.65; KCNK9 block: inactive; ANO1 activ: inactive; TMEM16A inh: inactive; KCNK9 inh conf: inactive; Kir2-1 spec: inactive; KCNK9 uninduced: inactive

Screens (PubChem)
